# Screening data from PubChem BioAssay.
# An excerpt weighted towards active compounds, which were near 1.5% of everything screened.
# Efflux pump inh – inhibitors of Candida antifungal efflux pumps expressed in yeast | S. cerevisiae Candida pump triplex, Nile Red efflux | inhibition, % at 10 µM | hit rate 0.44% among 330,000;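 active means plate passing quality check with inhibition over a set limit, or well fluorescence over plate mean plus 4 SD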;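 further: Nile Red retained in pooled yeast measured as flow cytometry median fluorescence; 0% = buffer negative control and 100% = Enniatin B positive control; higher means more Nile Red kept so more efflux inhibition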
# JMJD2C inh – blocks human GASC-1 demethylase activity | Q9H3R0 | GST-JMJD2C(1-420) H3K9me3 demethylation, DELFIA europium | inhibition, % at 2.35 µM | hit rate 0.069% among 330,000;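 active means more than half of a compound's replicate wells show inhibition beyond 50%, single wells judged on their own value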;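 further: signal counts dimethyl H3K9 product captured on neutravidin plate; 0% = median of DMSO wells and 100% = 0.3 times that DMSO median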
# NALP3 yeast inh – blocks the NALP3 inflammasome reconstituted in yeast; Yeast reconstituted NLRP3/ASC/caspase-1, beta-gal luminescence, 24 h; inhibition, % at 10 µM; hit rate 0.39% among 330,000;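 active means inhibition of 50% or more; inactive means inhibition below 50%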;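 further: plate controls were induced DMSO wells for no effect and uninduced yeast grown without galactose for full effect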
# PolyA inh – blocks polyadenylation in yeast reporter cells. S. cerevisiae SKY197-pL101 polyadenylation reporter, beta-gal luminescence; efflux-impaired pdr1/pdr3 knockout yeast; score 100 = 6 SD above DMSO. activity score, % at 12 µM. hit rate 0.02% among 300,000;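 active means lowest replicate activity score at least 50, where 100 means six control SD above control mean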;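 further: yeast exposed to compound for 9 h at 30 °C; higher score means more reporter readthrough which indicates perturbed polyadenylation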
# HDAC3 inh – inhibitors of human histone deacetylase 3; recombinant HDAC3, fluorogenic peptide/trypsin coupled, fluorescence; O15379; hit rate 0.15% among 320,000; inhibition, % at 8.3 µM; in the data active means inhibition above about 26%, passing the limit was not always enough
# Target sequence (O15379 whole entry, looked up): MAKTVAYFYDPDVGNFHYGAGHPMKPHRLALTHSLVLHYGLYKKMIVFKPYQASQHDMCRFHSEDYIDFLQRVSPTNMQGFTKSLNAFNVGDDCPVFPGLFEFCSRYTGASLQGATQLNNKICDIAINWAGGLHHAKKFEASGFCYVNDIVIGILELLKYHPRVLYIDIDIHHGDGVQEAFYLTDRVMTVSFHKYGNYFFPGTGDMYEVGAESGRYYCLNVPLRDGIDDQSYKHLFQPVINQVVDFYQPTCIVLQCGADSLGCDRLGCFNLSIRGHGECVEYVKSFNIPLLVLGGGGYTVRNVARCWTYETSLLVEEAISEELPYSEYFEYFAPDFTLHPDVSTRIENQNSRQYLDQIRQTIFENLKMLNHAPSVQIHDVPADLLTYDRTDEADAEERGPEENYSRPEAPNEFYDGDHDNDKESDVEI
# NALP1 yeast inh – inhibitors of NALP1 inflammasome in yeast | AID 2071 | S. cerevisiae NALP1/ASC/caspase-1 growth, X-gal OD620, 72 h | hit rate 0.61% among 280,000 | inhibition, % at 10 µM; in the data active means inhibition mostly above about 24%, no sharp cut-off; inactive means mostly below about 32%
# * = called active by the depositor; u = inconclusive; x = no result shown.
SMILES,Efflux pump inh,JMJD2C inh,NALP3 yeast inh,PolyA inh,HDAC3 inh,NALP1 yeast inh
C=CCn1c(=O)c2ccccc2n2c(SCC(=O)Nc3sc(C(=O)N(CC)CC)c(C)c3C(=O)OCC)nnc12,0,5,1,-6,3,23
O=c1c2ccccc2sn1-c1cc(S(=O)(=O)N2CCOCC2)ccc1N1CCCC1,0,0,5,11,27*,-8
N=C(N)c1ccc(/C=C/c2ccc(C(=N)N)cc2O)cc1,0,23,16,-20,50*,6
O=C(Cn1cnc2ccccc2c1=O)c1ccccc1,0,1,1,6,6,1
Cc1ccc2c(c1)[C@H]1[C@H](CO2)[C@H](c2ccccc2)[C@]2(C)C(=O)Nc3ccc(Cl)cc3C(=O)N12,0,30,-4,x,2,x
Cc1cc(C(=O)Nc2cccc(O)c2)c(C)o1,0,1,2,15,1,35*
O=C(Cc1cccc(NC(=O)C2CCCN(C(=O)C3CCC3)C2)c1)Nc1cccc(C(=O)N2CCCC2)c1 (centres undefined),0,0,-1,x,0,x
CC1=CC(=O)C=C(C)C1=NOS(=O)(=O)c1ccccc1,x,3,x,-1,x,104*
O=C(c1ccc(Cl)cc1)N1CCCC(C(=O)N2CCN(c3ccccc3)CC2)C1 (centres undefined),0,-4,3,15,-6,44*
O=C(CC1OC(=O)c2ccccc21)Nc1cc(S(=O)(=O)N2CCOCC2)ccc1OCC(F)(F)F (centres undefined),0,2,-1,-20,-1,x
C=CCn1c(O)c(N=O)c2ccccc21,0,-2,12,-9,x,-6
c1ccc(CN2CCN(CCOCCOc3cccc4ccccc34)CC2)cc1,0,-24,31,0,-12,38*
CC(=O)n1cc([C@H]2C=C(C(=O)NCc3ccccc3)O[C@@H](OCCCCO)C2)c2ccccc21,0,2,4,5,-14,-4
Cc1cc(C)cc(N2C(=O)CC(Sc3ncn[nH]3)C2=O)c1 (centres undefined),0,-81,29,-35,29*,58*
CCOC(=O)c1ccc(N2C(=O)CC(N3CCCC(C)C3)C2=O)cc1 (centres undefined),0,-2,7,-47,3,105*
O=C(CSc1nccc(=O)[nH]1)NCc1ccco1,0,-19,9,-1,2,43*
O=S(=O)(c1cccc(C(F)(F)F)c1)N1CCC(c2cc(-c3cccc4ccccc34)n[nH]2)CC1,0,-26,4,4,7,37*
CO/N=C/C(=N\Nc1ccc(OC)cc1)C(=O)c1ccc(OC)cc1,0,6,13,3,0,-6
NC(=O)[C@H]1CC2(CC(c3cccc(NC(=O)[C@H]4CCC(=O)N4)c3)=NO2)CN1C(=O)c1cc([N+](=O)[O-])cc([N+](=O)[O-])c1 (some centres undefined),0,4,3,21,39*,-21
NC(=O)CC(NC(=O)Cc1cccc2ccccc12)c1ccc(N2CCN(c3ccccn3)CC2)c([N+](=O)[O-])c1 (centres undefined),0,-11,8,8,5,-5
Nc1ccn(CC(=O)NCc2ccccn2)c(=O)n1,0,2,4,x,-4,x
CCc1cccc(NC(=O)CCCn2c(=O)[nH]c3ccsc3c2=O)c1,0,3,6,-5,0,12
Cc1noc2ncnc(Oc3cc(Cl)ccc3Cl)c12,0,-4,-35,-13,6,21*
Cc1nnsc1-c1nnc(SCC(=O)c2ccccc2)n1C1CC1,0,-11,-1,14,-2,16
C=CCn1c(O)c(N=Nc2ccccc2C)c2ccccc21,0,97*,-1,28,4,10
SMILES,Efflux pump inh,JMJD2C inh,NALP3 yeast inh,PolyA inh,HDAC3 inh,NALP1 yeast inh
CN1CCN(c2ccc(CNS(=O)(=O)Cc3ccc(Cl)cc3)cc2)CC1,0,3,4,-4,-12,21*
COc1ccc(-n2c(=O)[nH]cc(C(=O)N3CCCc4ccccc43)c2=O)cc1,0,-10,-5,-5,-1,27*
O=C(Oc1cc(=O)n2ccccc2n1)c1ccccc1,0,-7,x,-14,38*,25
COc1ccc2nc(NC(=O)Cc3cccs3)sc2c1,0,-9,38,-11,0,23
CCc1ccc(OCC(=O)OC2CCS(=O)(=O)C2)cc1 (centres undefined),0,-18,14,-1,6,25*
CCN(CC)CCCNC(=O)c1cn(CCOC)c(=O)c2c1c1ccccc1n2C,0,-8,-7,x,-6,31*
CCOC(=O)/C=C/C(=O)OCC(=O)Nc1ccc(Cl)cc1Cl,0,3,-6,-3,2,28*
CCCCCCSc1ccc([C@@H]2[C@@H]3C(=O)N(C)C(=O)[C@@H]3[C@]3(C(=O)OC)CCCCN23)cc1OC,0,17,-7,u,36*,x
CCN1C[C@@H]2[C@@H]3C(=O)N(Cc4ccccc4)C(=O)[C@@H]3[C@](CC)(C(=O)OC)N2C1=NC,0,x,x,x,x,x
O=C(Cc1ccccc1)NNS(=O)(=O)c1ccccc1[N+](=O)[O-],0,-6,11,11,1,16
Cc1nnc2n1CCCCC2,0,16,-4,7,7,x
NC(=O)C1CCN(c2oc(-c3ccccc3)nc2S(=O)(=O)c2ccc(Br)cc2)CC1,0,17,10,5,-3,12
c1ccc(-n2nnnc2-c2cnc(-c3ccncc3)nc2-c2cccs2)cc1,0,-1,10,-11,1,22*
O=C(CN1CCCC1)Nc1cccc(Cl)c1,1,-34,6,5,-4,26
COc1cccc(CN(C)C(=O)c2ccc(S(=O)(=O)Nc3ccccc3F)cc2)c1OC,x,x,18,x,x,x
CC(C)(C)c1ccc(OCCNC(=S)Nc2ccccc2)cc1,0,3,10,-29,5,30*
C/C(=N\NC(=O)COc1cccc(C)c1)c1ccc2ccccc2c1O,0,0,8,x,5,2
COc1ccc(NC(=O)C2CC(=O)OC23CCCCC3)cc1 (centres undefined),0,13,10,-2,0,-3
NC(=O)C1CCN(C(=O)C2CCC(=O)N(CC3CCCCC3)C2)CC1 (centres undefined),0,6,-1,10,-4,14
C/C(=N\OC(=O)c1ccc(Br)cc1)c1ccccn1,-2,-10,13,-17,1,29
COc1cccc(CC(=O)OCC(=O)N(C)CC(=O)Nc2ccc(F)cc2)c1,0,-5,7,4,-4,x
COc1ccc(N2CCN(C(=O)COC(=O)COc3cc(C)cc(C)c3)CC2)cc1,0,-10,13,16,3,x
CCS(=O)(=O)C1=NN2C(=N)/C(=C\c3ccc(OC(=O)c4ccco4)c(Br)c3)C(=O)N=C2S1,0,-1,-18,16,39*,-26
